This passage reports composite z-score and z-score results from PubChem BioAssay.

The source made the active and inactive calls.

Assay [1] is described as follows: small molecules captured by biotinylated probe aFSTL3 – biochemical, small-molecule microarray, fluorescence 635/667, stem cell growth factor project, primary screen (AID 1064).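 Note: measures binding of the biotinylated anti-FSTL3 antibody to printed compounds.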 To be noted: higher = more signal.
A short description of assay [2]: binders from COS7 lysate, DM2A8 probe, primary screen, torsin A project, cell lysate, small-molecule microarray, fluorescence 635/667 (AID 1065). To be noted: higher = more signal, COS7 lysate expressing mutant human TOR1A.
Assay [3] in a line: small molecules captured by biotinylated probe aFGF2 – biochemical, small-molecule microarray, fluorescence 635/667, stem cell growth factor project, primary screen (AID 1067).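 Note: measures binding of biotinylated aFGF2 protein to printed compounds on slides; z-score merges feature fluorescence and signal-to-noise across triplicate slides.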 To be noted: higher = more signal.
Assay [4] in a line: small molecules captured by biotinylated probe aFGF10 – biochemical, small-molecule microarray, fluorescence 635/667, stem cell growth factor project, primary screen (AID 1071).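 Note: score merges 667 nm spot intensity and signal to noise from triplicate slides.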 To be noted: higher = more signal.
Assay [5] deals with Neurogenic locus notch homolog protein 2 (Homo sapiens) (UniProt Q04721). The assay is described as follows: small molecules binding Notch2 protein – biochemical, small-molecule microarray, 635 nm fluorescence, stem cell growth factors, primary screen (AID 1073). To be noted: higher = more signal.
Assay [6] addresses Pro-neuregulin-1, membrane-bound isoform (Homo sapiens) (UniProt Q02297). The assay is described as follows: small molecules binding neuregulin-1 protein – biochemical, small-molecule microarray, fluorescence 635/667, psychiatric disease protein project, primary screen (AID 1075).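 Note: score combines 667 nm spot fluorescence with signal to noise.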 To be noted: NRG1 binding, 635 nm fluorescence, higher = more signal.
Assay [7] deals with Neuregulin-1 EGF-like domain. The experiment in a line: small molecules binding NRG1 EGF domain – biochemical, small-molecule microarray, 635 nm fluorescence, primary screen (AID 1081).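 Note: binding of the protein to compounds printed on small-molecule microarray slides.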 To be noted: higher = more signal.
Assay [8] can be described thus: FRG1 expression reporter modulators in myotubes – cell-based, C2C12 myotubes, firefly/Renilla luciferase, luminescence, FRG1 inhibition for FSHD, primary screen (AID 1084). To be noted: FRG1 promoter luciferase, higher = more signal, called active from +8 up or from −8 down.
Assay [9] can be described thus: small molecules captured by biotinylated probe aFST – biochemical, small-molecule microarray, fluorescence 635/667, stem cell growth factor project, primary screen (AID 1086).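 Note: score merges 667 nm fluorescence with signal-to-noise of each printed compound spot.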 To be noted: higher = more signal.
A short description of assay [10]: binders of probe aHhip on microarray, primary screen, stem cell growth factor project, biochemical, small-molecule microarray, fluorescence 635/667 (AID 1087).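 Note: score merges spot fluorescence at 667nm with spot signal to noise ratio.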 To be noted: higher = more signal.
In assay [11] the test system is PRMT1 (protein arginine N-methyltransferase 1). The assay is described as follows: small molecules binding arginine methyltransferase PRMT1 – biochemical, small-molecule microarray, 635 nm fluorescence, primary screen (AID 1088).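 Note: binding of Prmt1 protein to compounds spotted on small-molecule microarray slides.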 To be noted: higher = more signal.
Assay [12] can be described thus: growth effects on S. cerevisiae YJM789 – YJM789 clinical isolate, OD600, 24 h, basal, primary screen (AID 1089).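 Note: growth of clinical yeast isolate S. cerevisiae YJM 789 seeded 1000 cells per well; test concentration not given here.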 To be noted: higher = more signal, called active from +8 up or from −8 down.
The nature of assay [13]: S. pombe growth modifiers, basal conditions – strain 972, OD600, 24 h, no modulator, primary screen (AID 1090).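 Note: basal condition with compound alone and no growth modifier present; test concentration not given here.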 To be noted: S. pombe 972 growth, higher = more signal, called active from +8 up or from −8 down.
Assay [14] is described as follows: budding yeast growth modifiers under rapamycin – strain BY4716, OD600, 96 h, primary screen (AID 1091). Note: test concentration not given here. To be noted: S. cerevisiae BY4716 + rapamycin, higher = more signal, called active from +8 up or from −8 down.
Assay [15] addresses Torsin-1A-interacting protein 2 (Homo sapiens) (UniProt Q8NFQ8). The experiment in a line: small molecules binding lysate-expressed LULL1 – cell lysate, human LULL1 lysate, 635/667 nm fluorescence, primary screen (AID 1092).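 Note: probe is lysate of COS7 cells overexpressing human LULL1; score merges per-feature 667 nm fluorescence with signal-to-noise.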 To be noted: small-molecule microarray, hLULL1 lysate binding, 635 nm fluorescence; higher = more signal.
Assay [16] in a line: optical density change of DRC41 E. coli – strain DRC41, OD650, 24 h, E. coli filamentation project, primary screen (AID 1093).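 Note: MC1000 strain lacking acrAB efflux and sulA so SOS filamentation is blocked; test concentration not given here.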 To be noted: E. coli DRC41 growth, higher = more signal, called active from +8 up or from −8 down.
Assay [17] in a line: probe aLefty2 binding to arrayed compounds – biochemical, biotinylated probe, 635/667 nm fluorescence, primary screen (AID 1094).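 Note: score merges spot fluorescence near 667 nm with spot signal-to-noise ratio.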 To be noted: small-molecule microarray, higher = more signal.
The test system of assay [18] is Noggin (protein binding on small-molecule microarray). The experiment in a line: small molecules binding Noggin protein – biochemical, 635/667 nm fluorescence, primary screen (AID 1095).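 Note: score merges 667 nm feature fluorescence with signal to noise over triplicate slides.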 To be noted: 635 nm fluorescence, higher = more signal.
In assay [19] the target is Neurogenic locus notch homolog protein 3 (Homo sapiens) (UniProt Q9UM47). The experiment in a line: small molecules binding NOTCH3 protein – biochemical, 635/667 nm fluorescence, primary screen (AID 1096). To be noted: small-molecule microarray, 635 nm fluorescence, higher = more signal.
Chain of Neurogenic locus notch homolog protein 3 (Homo sapiens) (Q9UM47 whole entry, looked up): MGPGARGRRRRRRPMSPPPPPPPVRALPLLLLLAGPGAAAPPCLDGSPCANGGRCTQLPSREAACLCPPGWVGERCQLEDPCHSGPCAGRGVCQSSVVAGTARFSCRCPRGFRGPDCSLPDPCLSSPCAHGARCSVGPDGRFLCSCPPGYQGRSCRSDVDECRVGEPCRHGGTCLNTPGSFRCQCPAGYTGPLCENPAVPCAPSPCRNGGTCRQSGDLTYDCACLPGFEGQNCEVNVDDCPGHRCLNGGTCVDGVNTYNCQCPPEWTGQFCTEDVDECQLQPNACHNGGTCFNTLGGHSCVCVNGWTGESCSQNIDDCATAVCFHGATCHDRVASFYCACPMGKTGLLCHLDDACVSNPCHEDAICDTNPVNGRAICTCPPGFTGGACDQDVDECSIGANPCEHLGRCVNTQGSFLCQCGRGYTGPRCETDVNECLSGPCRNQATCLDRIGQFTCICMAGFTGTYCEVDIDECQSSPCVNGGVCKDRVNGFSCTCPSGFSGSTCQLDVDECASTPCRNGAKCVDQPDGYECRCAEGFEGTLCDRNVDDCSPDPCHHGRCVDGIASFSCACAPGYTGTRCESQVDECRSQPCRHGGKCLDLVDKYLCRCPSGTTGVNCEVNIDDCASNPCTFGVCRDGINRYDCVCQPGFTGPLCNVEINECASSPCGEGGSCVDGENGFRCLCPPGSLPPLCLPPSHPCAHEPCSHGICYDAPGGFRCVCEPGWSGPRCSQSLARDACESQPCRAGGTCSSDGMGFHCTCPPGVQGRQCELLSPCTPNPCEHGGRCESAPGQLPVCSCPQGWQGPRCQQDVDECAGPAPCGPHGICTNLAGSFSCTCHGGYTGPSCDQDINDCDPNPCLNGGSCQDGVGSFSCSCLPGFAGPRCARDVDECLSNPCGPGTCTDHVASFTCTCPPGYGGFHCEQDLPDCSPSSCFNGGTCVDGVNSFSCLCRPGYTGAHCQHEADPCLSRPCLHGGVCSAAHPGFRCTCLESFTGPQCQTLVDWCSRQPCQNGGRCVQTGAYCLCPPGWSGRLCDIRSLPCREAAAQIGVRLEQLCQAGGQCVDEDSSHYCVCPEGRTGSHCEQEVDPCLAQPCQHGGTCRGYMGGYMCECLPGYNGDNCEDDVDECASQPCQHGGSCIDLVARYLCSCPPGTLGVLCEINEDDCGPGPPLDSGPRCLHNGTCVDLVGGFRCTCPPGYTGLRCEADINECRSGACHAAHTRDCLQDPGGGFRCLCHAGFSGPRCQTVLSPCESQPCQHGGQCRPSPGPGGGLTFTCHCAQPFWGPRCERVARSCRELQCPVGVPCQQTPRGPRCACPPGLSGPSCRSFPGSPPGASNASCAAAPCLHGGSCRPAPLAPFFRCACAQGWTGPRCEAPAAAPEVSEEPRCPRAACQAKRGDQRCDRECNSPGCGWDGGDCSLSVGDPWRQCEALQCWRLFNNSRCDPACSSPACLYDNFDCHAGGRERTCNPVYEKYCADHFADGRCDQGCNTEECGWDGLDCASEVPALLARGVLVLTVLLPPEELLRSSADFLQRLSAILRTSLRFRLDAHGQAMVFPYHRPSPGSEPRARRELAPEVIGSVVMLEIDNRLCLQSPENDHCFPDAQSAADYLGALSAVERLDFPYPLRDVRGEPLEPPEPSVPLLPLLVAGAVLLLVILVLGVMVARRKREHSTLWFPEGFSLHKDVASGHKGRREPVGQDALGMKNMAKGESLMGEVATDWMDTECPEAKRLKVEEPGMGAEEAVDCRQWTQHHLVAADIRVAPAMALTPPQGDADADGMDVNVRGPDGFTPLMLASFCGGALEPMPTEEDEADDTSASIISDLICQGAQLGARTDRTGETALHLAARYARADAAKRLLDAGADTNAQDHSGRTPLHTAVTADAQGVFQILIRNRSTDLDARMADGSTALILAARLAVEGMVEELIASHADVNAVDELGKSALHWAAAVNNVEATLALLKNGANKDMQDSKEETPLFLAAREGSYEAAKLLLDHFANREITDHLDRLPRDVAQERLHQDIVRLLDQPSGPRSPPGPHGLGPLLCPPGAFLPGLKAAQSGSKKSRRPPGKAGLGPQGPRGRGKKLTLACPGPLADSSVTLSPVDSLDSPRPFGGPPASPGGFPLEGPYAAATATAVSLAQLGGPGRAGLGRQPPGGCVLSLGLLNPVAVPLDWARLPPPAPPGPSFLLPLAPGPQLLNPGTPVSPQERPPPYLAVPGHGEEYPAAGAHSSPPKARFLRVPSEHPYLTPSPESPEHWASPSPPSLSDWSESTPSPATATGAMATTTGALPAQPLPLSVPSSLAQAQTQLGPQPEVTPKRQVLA
Assay [20] can be described thus: probe aEGFR binding to arrayed compounds – biochemical, biotinylated probe, 635/667 nm fluorescence, primary screen (AID 1097).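 Note: probe is a biotinylated anti-EGFR antibody binding compounds printed on slides; score combines fluorescence near 667 nm and signal to noise of each spot.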 To be noted: small-molecule microarray, higher = more signal.

Chain of Pro-neuregulin-1, membrane-bound isoform (Homo sapiens) (Q02297 whole entry, looked up, the tested form may be a part, canonical isoform): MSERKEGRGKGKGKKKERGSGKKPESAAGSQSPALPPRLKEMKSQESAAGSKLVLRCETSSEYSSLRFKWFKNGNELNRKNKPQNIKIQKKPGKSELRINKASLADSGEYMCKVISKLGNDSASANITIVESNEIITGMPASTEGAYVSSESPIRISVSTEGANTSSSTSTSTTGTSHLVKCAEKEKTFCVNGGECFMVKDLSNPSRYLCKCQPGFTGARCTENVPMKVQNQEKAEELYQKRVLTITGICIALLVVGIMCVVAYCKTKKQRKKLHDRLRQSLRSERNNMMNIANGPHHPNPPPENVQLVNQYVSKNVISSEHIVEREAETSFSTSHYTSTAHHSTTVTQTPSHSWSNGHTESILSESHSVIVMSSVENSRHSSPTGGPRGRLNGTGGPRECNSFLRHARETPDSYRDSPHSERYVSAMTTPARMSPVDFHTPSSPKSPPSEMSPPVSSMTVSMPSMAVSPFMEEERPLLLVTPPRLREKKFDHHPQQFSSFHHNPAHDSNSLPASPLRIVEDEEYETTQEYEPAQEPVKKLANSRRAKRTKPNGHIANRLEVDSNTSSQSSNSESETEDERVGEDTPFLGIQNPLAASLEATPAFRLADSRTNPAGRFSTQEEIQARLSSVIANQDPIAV
Chain of Torsin-1A-interacting protein 2 (Homo sapiens) (Q8NFQ8 whole entry, looked up): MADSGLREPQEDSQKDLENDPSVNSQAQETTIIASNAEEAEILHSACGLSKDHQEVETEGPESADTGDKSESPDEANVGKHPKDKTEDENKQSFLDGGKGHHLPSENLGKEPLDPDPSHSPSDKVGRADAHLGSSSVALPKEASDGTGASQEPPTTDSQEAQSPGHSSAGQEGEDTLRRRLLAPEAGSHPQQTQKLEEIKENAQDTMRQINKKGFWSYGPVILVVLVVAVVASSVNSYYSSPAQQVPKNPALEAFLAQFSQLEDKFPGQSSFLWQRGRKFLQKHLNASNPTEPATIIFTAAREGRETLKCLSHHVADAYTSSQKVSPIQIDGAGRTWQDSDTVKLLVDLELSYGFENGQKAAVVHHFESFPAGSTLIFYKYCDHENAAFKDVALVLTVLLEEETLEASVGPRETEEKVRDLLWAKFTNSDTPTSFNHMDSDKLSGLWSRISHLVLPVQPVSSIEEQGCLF

Regarding `CC(C)=CCCC(C)=CCON=C1C[C@@H](O)[C@@H](O)[C@@H]2[C@@H]3C(=O)N(c4cccc(Oc5ccccc5)c4)C(=O)[C@@H]3CC[C@@H]12`, the composite z-score in assay [1] was -0.473; in assay [2], -0.314; in [3], -0.0962; in [4], 0.341; in assay [5] it was 0.521; in assay [6], 0.938. Moreover, the composite z-score in assay [7] was 0.972; in [9], 0.34; in [10], -0.0994; in [11] it was 0.355; in [15], 1.15; in [17], -0.124. Besides, the composite z-score in [18] was -0.283; in assay [19] it was 0.751; in assay [20], -0.0302. Further, the z-score in assay [8] was 0.508 (inactive); in [12], 0.164 (inactive); in assay [13], -0.153 (inactive); in [14] it was -0.184 (inactive); in assay [16], 0.951 (inactive).
Consider `CO[C@H]1COC(=O)CC=C[C@H](C)[C@@H](OC)COC(=O)[C@@H](C)COC(=O)CC=C[C@@H]1C`, for which the composite z-score was -0.834 in assay [1]; 2.17 in assay [2]; -0.152 in assay [3]; -0.938 in [4]; -1.22 in [5]; -0.652 in [6]. Also, the composite z-score was -0.513 in assay [7]; 0.0281 in assay [9]; 0.106 in assay [10]; 1.48 in assay [11]; -0.108 in assay [15]; -0.235 in assay [17]. In addition, the composite z-score is 2.04 in [18], -0.399 in assay [19] and -0.0171 in assay [20]. In addition, the z-score is -0.862 (inactive) in [8]; 0.235 (inactive) in assay [12]; -1.41 (inactive) in assay [13]; -0.487 (inactive) in [14]; -0.176 (inactive) in [16].
As for `CO[C@@H]1COC(=O)[C@@H]2CCCN2C(=O)[C@@H](C)COC(=O)CC=C[C@H]1C`, the composite z-score in [1] is -0.776; in assay [2] it was 0.313; in assay [3], -0.122; in assay [4], 0.397; in assay [5], 0.5; in assay [6], 0.0187. Further, the composite z-score in [7] is 1.02; in assay [9], 0.271; in [10] it was 0.607; in [11], 1.41; in assay [15] it was 0.882; in assay [17], -0.0438. For the same molecule, the composite z-score was 1.18 in [18], 0.943 in assay [19] and -0.0788 in [20]. The z-score in [8] is 0.719 (inactive); in assay [12], -0.414 (inactive); in assay [13] it was 0.0992 (inactive); in assay [14], -1.14 (inactive); in assay [16], -0.152 (inactive).
Take `CC(=O)OC[C@H]1O[C@H](CCON=C2[C@H]3CCn4c(=O)n(-c5ccccc5)c(=O)n4[C@H]3[C@H](O)[C@@H]3O[C@H]23)C=C[C@@H]1OC(C)=O`: the composite z-score is -0.47 in [1]; 0.141 in assay [2]; -0.0218 in assay [3]; 0.448 in assay [4]; 0.57 in [5]; -0.147 in assay [6]. Moreover, the composite z-score in assay [7] is 0.18; in assay [9], 0.476; in assay [10], 0.163; in assay [11], 0.156; in [15], 0.77; in assay [17], -0.25. Also, the composite z-score came out at 1.43 in [18], 0.587 in assay [19] and 0.0488 in assay [20]. The z-score in assay [8] was -0.513 (inactive); in assay [12], -0.111 (inactive); in assay [13], 0.127 (inactive); in [14], 0.49 (inactive); in assay [16], 0.93 (inactive).
Turning to `O=C(NN=C1C[C@@H](O)[C@@H](O)[C@@H]2[C@@H]3C(=O)N(C4CCCCC4)C(=O)[C@@H]3CC[C@H]12)OCc1ccccc1`, the composite z-score in assay [1] is 1.01; in assay [2], 0.553; in assay [3], 0.0679; in assay [4] it was 0.0977; in assay [5], 1.1; in assay [6] it was -0.131. For the same molecule, the composite z-score in assay [7] was -0.287; in assay [9], 0.324; in assay [10], -0.558; in assay [11], -0.511; in assay [15] it was 0.352; in assay [17], -0.0239. The figures for the composite z-score in assay [18], in [19] and in assay [20] were -0.177, -0.0963 and -0.0461, respectively. In addition, the z-score in assay [8] is -0.242 (inactive); in assay [12] it was 0.298 (inactive); in assay [13], 0.267 (inactive); in assay [14], 0.799 (inactive); in assay [16], -0.0442 (inactive).
